# Shown are actives, neighbours in structure and some others; about 8.6% of the full set was active somewhere.
# LASV entry inh = inhibitors of Lassa virus binding or entry into cells; Lassa virus pseudotyped entry inhibition, cell-based qHTS; Potency, µM (titrated, usually from 49.2 µM), without a hit: at the highest dose activity change, negative = inhibition, usual class: inhibitors; 18,000 tested, 4.1% active; AID 720533
# MARV entry inh = inhibitors of Marburg virus binding or entry into cells. Marburg virus pseudotype entry/binding inhibition, cell-based. Potency, µM (highest dose often 49.2 µM), for inactives: at the top dose activity change, negative = inhibition, actives largely listed as inhibitors. 18,000 tested, 6.5% active. AID 720532
# An asterisk follows results filed as active; ? = inconclusive; · = no result given; ! = repeats disagree; [ ] = remark or other dose. Calls come from the whole dose curve; tested in HEK293 cells. % is set by controls: 0 for no effect and ±100 for the full control effect; potency is the fitted concentration of half-maximal effect.
SMILES,LASV entry inh,MARV entry inh
CCN1C(=NCc2ccco2)N[C@@H](CCc2ccccc2)[C@H](C(=O)OC)[C@H]1C,43%[8.59 µM],33%[8.59 µM]
Oc1ccc2c3c1O[C@H]1c4c(c5ccccc5n4Cc4ccccc4)C[C@@]4(O)C(C2)N(CC2CC2)CC[C@]314,14µM*,7.9µM*
CCCCCCC[N+](CC)(CC)CCCCc1ccc(Cl)cc1,5µM*,?
NCCNC(=O)c1ccc(Cl)cc1,-2%,7%
CCOC(=O)CCN1C(=O)[C@@H]2[C@H]3[C@H](O)[C@H](O)CC(=NNC(=O)OCc4ccc(OC)cc4)[C@H]3CC[C@H]2C1=O,·,22%[8.59 µM]
COc1ccc(F)c(CN2CCOc3ccc(CN4CCC(Oc5cccnc5)CC4)cc3C2)c1,6%,?
COC(=O)[C@@H]1[C@@H](c2cccc(C(F)(F)F)c2)NC(=O)N(Cc2ccccc2)[C@@H]1C,-22%[8.59 µM],-19%[8.59 µM]
COC(=O)c1c(C(=O)OC)c2c3ccccc3cc(C3CC3)n2c1C(=O)OC,2%[8.59 µM],12%[8.59 µM]
COc1ccc(C2/C=C\C(c3ccc(OC)cc3)N(Cc3ccc(F)cc3)C(=O)C(=O)N2Cc2ccc(F)cc2)cc1 (centres undefined),-24%,10µM*
C=CCOC(=O)N[C@H](C(C(=O)OC)=C(C)NCc1ccccc1)c1ccc(C)cc1,·,47%[8.59 µM]
COC(=O)C(C(=O)OC)[C@H]1c2ccccc2[C@@H]2C(=C[C@@H](C)[C@H]3C(=O)N(c4ccccc4)C(=O)[C@H]32)N1C(=O)OC,-10%[8.59 µM],25%[8.59 µM]
COCCNc1nc(-c2ccccc2C)nc2ccccc12,-2%,-1%
C#CCN1C(=O)[C@]2(O[C@H](COc3ccccc3)CC3=C2CCC3)c2ccccc21,·,-41%[8.59 µM]
CCCCNc1ccc(C(=O)OCCN(C)C)cc1,-2%,?
CCOC(=O)[C@@]12[C@@H]3[C@@H](CCN3C(=O)N[C@H]1c1ccccc1)C2(C)C,·,2%[8.59 µM]
O=C(O)COCCN1CCN(C(c2ccccc2)c2ccc(Cl)cc2)CC1 (centres undefined),2%,7%
Fc1ccc(-c2ncn(C3CCNCC3)c2-c2ccnc(Oc3ccc4c(c3)OCO4)n2)cc1,?,6.3µM*
C=C1C(=O)[C@]23[C@H](O)[C@H]1CC[C@H]2[C@@]12COC3(O)[C@H](O)[C@@H]1C(C)(C)CC[C@@H]2O,?,18µM*
Cc1cc(O)c(C=O)c(O)c1C(=O)O,0%,-2%
COc1ccc(COC(=O)NN=C2C[C@@H](O)[C@@H](O)[C@@H]3[C@H]4C(=O)N(Cc5ccccc5)C(=O)[C@@H]4CC[C@@H]23)cc1,?,-25%[8.59 µM]
CC/C(=C(/CC)c1ccc(OP(=O)(O)O)cc1)c1ccc(OP(=O)(O)O)cc1,-14%,8%
CC(C)(C)c1nc(-c2ccccc2)oc1Nc1ccc2ccccc2c1,31%[8.59 µM],-24%[8.59 µM]
COc1cc(NCCCC(C)N)c2ncccc2c1 (centres undefined),10µM*,8.9µM*
CC(CCC(=O)OC[C@H]1O[C@H](C#Cc2ccccc2)C=C[C@H]1Oc1ccc(C)cc1)=NOC[C@@H](O)COCc1ccco1,-20%[8.59 µM],-10%[8.59 µM]
Cc1ccc(-c2cc(=O)c3cc(C)ccc3[nH]2)cc1,?,25µM*
SMILES,LASV entry inh,MARV entry inh
COC(=O)N(C=Cc1ccc(OC)cc1)CCc1ccc(OC)c(OC)c1,1%[8.59 µM],3%[8.59 µM]
C(#CCN1CCCC1)CN1CCCC1,?,8.9µM*
CN(C)c1ccc2[nH]c(O)c(C=Nc3ccc(S(N)(=O)=O)cc3)c2c1,·,-22%
CCN(CC)CCCCCCCCOC(=O)c1cc(OC)c(OC)c(OC)c1,25µM*,13µM*
CC(=O)Nc1ccc(-c2c(C)cc3oc(=O)cc(-c4ccccc4)c3c2C)cc1,7.9µM*,-22%
CCN1C(=NCc2ccc(OC)cc2)NC(c2cccc(F)c2)C(C(=O)OC)=C1C (centres undefined),18%[8.59 µM],2%[8.59 µM]
C[C@@H]1COc2cc(F)ccc2S(=O)(=O)N1,8%,28%
C=C1C[C@H]2[C@@H]3C=C(C)C4=CC(=O)CC[C@]4(C)[C@H]3CC[C@]2(C)[C@@]1(OC(C)=O)C(C)=O,?,13µM*!
CCCCOc1ccc(C(=O)CCN2CCCCC2)cc1,-9%,?
C[C@]12CC[C@@H]3c4ccc(O)cc4CC[C@H]3[C@@H]1CC[C@@H]2O,14µM*!,7%
O=C(O)c1cc(O)c2c(c1)[O][Bi][O]2,5%,4%
COC(=O)C1=NN=C(C(=O)OC)[C@@]2(C)c3ccccc3NC12 (some centres undefined),13%[8.59 µM],44%[8.59 µM]
O=C(O)c1cc(O)c(O)c(O)c1,11µM*,3.2µM*
CCC1CN2CCC1CC2[C@@H](Oc1cc2ccccc2c2ccccc12)c1ccnc2ccc(O)cc12 (some centres undefined),0%[8.59 µM],42%[8.59 µM]
CCN(CC)CCCN=C1NC(c2cccc(C(F)(F)F)c2)C(C(=O)OC)=C(C)N1CC (centres undefined),-29%[8.59 µM],-10%[8.59 µM]
COc1ccc(OC)c(-c2ccccc2C=NNS(=O)(=O)c2ccc(C)cc2)c1,-4%[8.59 µM],?
CCCCCCCCCCCCCCCC[n+]1ccccc1,22µM*,13µM*
COc1ccccc1CNc1nc(-c2ccccc2CN(C)C)nc2ccccc12,?,11µM*
CNCCCN1c2ccccc2CCc2ccccc21,?,7.9µM*
CS(=O)(=O)CCNCc1coc(-c2ccc3ncnc(Nc4ccc(OCc5ccccc5)cc4)c3c2)c1,-69%,?
S=C=Nc1cccc(C2(N3CCCCC3)CCCCC2)c1,14µM*,?
COc1ccc(OC[C@H]2CN3[C@H](c4ccc(Br)cc4)[C@H](C)CC[C@H]3C(=O)O2)cc1,11%[8.59 µM],-7%[8.59 µM]
C[C@H]1CC[C@H]2C(=O)N(Cc3ccccc3)C[C@H](O)CN2[C@H]1c1cccc(Br)c1,·,-5%[8.59 µM]
CC1=C(C(=O)Nc2ccc3[nH]ncc3c2)C(c2ccc(F)cc2)NC(=O)N1 (centres undefined),?,8%
CCCCCCCCCCCCCCCC[N+](C)(C)CC,16µM*,10µM*
OCC1OC(n2cnc3c(=S)nc[nH]c32)C(O)C1O (centres undefined),?,3.5µM*
CN1CCC(OC(=O)C(Oc2ccc(Cl)cc2)Oc2ccc(Cl)cc2)CC1,-26%,6%
O=C(Nc1cc(C(F)(F)F)ccc1O)Nc1cc(C(F)(F)F)ccc1O,-3%,12%
COC(=O)C1=C(C(=O)OC)[C@@H]2N(Cc3ccccc3)c3ccccc3[C@@]23C[C@@H](CO)N=C3N1,-10%[8.59 µM],-1%[8.59 µM]
Cc1ccc(O)c2ncccc12,12%,33%
